Records with an inconclusive call do not appear. Where a structure was tested more than once in an assay, its records may differ in their call. Active and inactive are the calls of the source. Rule for the calls, unless noted: active = hit-call score of the fitted dose curve at least 0.9, where 1 is the maximum; inconclusive = response in the unintended direction; inactive = score below 0.9.

Our source for the outcome and AC50 values is PubChem BioAssay (EPA / NIEHS).

For experiment [1], the target named is Estrogen receptor beta (Homo sapiens) (UniProt Q92731). Briefly: OT_ER_ERbERb_1440: Odyssey Thera (OT) 24-hour HEK293T Protein-Complementation Assay for Estrogen Receptor-beta/-beta Homodimer (AID 2283380).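 Note: fluorescence gain from ER beta LBD homodimer complementation read by laser scanning cytometry; scored as signal increase over DMSO baseline for both agonists and antagonists.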 In a few lines:
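HEK293T cells stably expressing human ER-beta LBD (aa 310-547) PCA homodimer pair, dosed 24 h; formaldehyde-fixed, Draq5-stained. Readout: increase in nuclear (agonist) or nuclear plus cytoplasmic (antagonist) fluorescence intensity versus DMSO, gain-of-signal fitting.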

The target of experiment [2] is Estrogen receptor (Homo sapiens) (UniProt P03372). The experiment is described as follows: OT_ERa_GFPERaERE_0480: Odyssey Thera (OT) 8-hour HeLa Transcription Induction Assay for Estrogen Receptor (AID 2283381; active = hit-call score of the fitted dose curve at least 0.9, where 1 is the maximum; inactive = score below 0.9). In a few lines:
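Human cervical HeLa cells were treated for 8 hours, after which ERE-driven GFP induction was measured by fluorescence microscopy; increases over DMSO baseline defined activity.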

Experiment [3] has the same target. Briefly: OT_ERa_GFPERaERE_0120: Odyssey Thera (OT) 2-hour HeLa Transcription Induction Assay for Estrogen Receptor (AID 2283382). In a few lines:
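Cells (human cervical HeLa) receive compound, incubate 2 hours, then are imaged for fluorescent reporter induction. Images are quantified by high content analysis, and activity is fitted as gain of signal against DMSO.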

Experiment [4] has as its target Nuclear receptor subfamily 1 group I member 2 (Homo sapiens) (UniProt O75469). The experiment is described as follows: NVS_NR_hPXR: NovaScreen (NVS) Nuclear Receptor Binding Assay for human Pregnane X Receptor (PXR) (AID 2283365).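 Note: a drop in FRET signal versus DMSO baseline means the compound binds.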 In a few lines:
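Read-out: TR-FRET, human PXR, 2 h post-dosing, cell-free. Loss of signal vs DMSO taken as binding activity; 25 uM primary, concentration series secondary.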

For experiment [5], the target named is guinea pig Sigma Receptor, Non-selective Binding, SIGMAR1 (gene 100135589) (UniProt Q60492). The experiment is described as follows: NVS_OR_gSIGMA_NonSelective: NovaScreen (NVS) Nuclear Receptor Binding Assay for guinea pig Sigma Receptor, Non-selective Binding (AID 2283367). In a few lines:
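Test chemicals were screened in duplicate at 25 uM, then in concentration series if active, against radioligand binding to guinea pig brain membranes; filtration and scintillation counting at 1 h measured remaining bound ligand.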

In experiment [6] the target is Estrogen receptor beta (Homo sapiens) (UniProt Q92731). Briefly: OT_ER_ERbERb_0480: Odyssey Thera (OT) 8-hour HEK293T Protein-Complementation Assay for Estrogen Receptor-beta/-beta Homodimer (AID 2283357).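 Note: active means signal gain over DMSO baseline.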 In a few lines: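 Fluorescence gain from complemented reporter fragments on ER-beta LBD homodimer in HEK293T was quantified against DMSO controls after 8 h treatment, fixation in 4% formaldehyde and Draq5 staining.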

Experiment [7] concerns the target human Peroxisome Proliferator-activated Receptor alpha (PPARa), PPARA (gene 5465) (UniProt Q07869). The experiment is described as follows: NVS_NR_hPPARa: NovaScreen (NVS) Nuclear Receptor Binding Assay for human Peroxisome Proliferator-activated Receptor alpha (PPARa) (AID 2283359).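 Note: activity means loss of TR-FRET signal versus DMSO baseline.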 In a few lines: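 One-hour incubation, cell-free extracted protein, TR-FRET binding readout; signal loss vs DMSO scored. Screen: 25 uM duplicates, confirmatory dose series for actives.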

Experiment [8] addresses Agonist Androgen Response Element (ARE), AR (gene 367) (UniProt P10275). The experiment is described as follows: OT_AR_ARELUC_AG_1440: Odyssey Thera (OT) 24-hour CHO-K1 Luciferase Assay for Agonist Androgen Response Element (ARE) (AID 2283379). In a few lines: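 Luminescence increase above DMSO, read after a 24 h compound treatment of CHO-K1 cells expressing an androgen response element luciferase reporter, gives the single primary endpoint; concentration-response fitting used the positive direction.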

Experiment [9] addresses Peroxisome proliferator-activated receptor gamma (Homo sapiens) (UniProt P37231). The experiment is described as follows: NVS_NR_hPPARg: NovaScreen (NVS) Nuclear Receptor Binding Assay for human Peroxisome Proliferator-activated Receptor gamma (PPARg) (AID 2283370). In a few lines:
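Extracted receptor protein, cell-free; compound incubated 2 h then fluorescence polarization read. Baseline: DMSO. Actives from 25 uM duplicate screen re-run across concentrations.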

Experiment [10] addresses human Serotonin Transporter (SERT), SLC6A4 (gene 6532) (UniProt P31645). The experiment is described as follows: NVS_TR_hSERT: NovaScreen (NVS) Transporter Assay for human Serotonin Transporter (SERT) (AID 2283372). In a few lines: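 Human platelet membrane preparation; displacement of radioligand from serotonin transporter measured after 1 h by filtration and scintillation counting. Single 25 uM duplicate screen, then concentration series for actives, with DMSO as negative baseline.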

Experiment [11] concerns the target rat Serotonin Transporter (SERT), Slc6a4 (gene 25553) (UniProt P31652). Briefly: NVS_TR_rSERT: NovaScreen (NVS) Transporter Assay for rat Serotonin Transporter (SERT) (AID 2283375). In a few lines:
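Using rat forebrain membrane SERT, test chemicals compete with a radioligand for 1 hour, and bound counts are taken by filter-based scintillation. Screening starts at 25 uM in duplicate, followed by concentration series for actives.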

For experiment [12], the target named is PGR (gene 5241) (UniProt P06401). The experiment is described as follows: NVS_NR_hPR: NovaScreen (NVS) Nuclear Receptor Binding Assay for human Progestron Receptor (PR) (AID 2283360).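 Note: active means loss of bound radioligand signal versus DMSO baseline.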 In a few lines: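 T47D-derived receptor preparation, cell-free, with tritiated or iodinated radioligand displacement measured by scintillation 18 h post-dosing. Single 25 uM duplicate screen, then concentration series; signal loss relative to DMSO.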

The target in experiment [13] is human Norepinephrine Transporter (NET), SLC6A2 (gene 6530) (UniProt P23975). The experiment is described as follows: NVS_TR_hNET: NovaScreen (NVS) Transporter Assay for human Norepinephrine Transporter (NET) (AID 2283377).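 For AC50: displacement of radioligand from human NET seen as loss of scintillation signal.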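 Note: cell-free membrane protein extracted from CHO cells expressing human NET.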 In a few lines: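 In this cell-free binding screen, chemicals at 25 uM (duplicate) compete with a radioligand for CHO-derived human NET over 1 hour, with filter-based radiodetection.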

Experiment [14] has as its target mouse Estrogen Receptor alpha (Era), Esr1 (gene 13982) (UniProt P19785). The experiment is described as follows: NVS_NR_mERa: NovaScreen (NVS) Nuclear Receptor Binding Assay for mouse Estrogen Receptor alpha (Era) (AID 2283378).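 Note: hit means loss of bound radioligand signal relative to DMSO.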 In a few lines: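 Measurements come from scintillation counting after filtration, taken 18 hours after chemicals were added to a cell-free mouse Era preparation with radioligand. Screening was duplicate at 25 uM, with concurrent positive and negative controls and confirmatory concentration series for actives.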

For experiment [15], the target named is human Adenosine Transporter (Adot), SLC29A1 (gene 2030) (UniProt Q99808). Briefly: NVS_TR_hAdoT: NovaScreen (NVS) Transporter Assay for human Adenosine Transporter (Adot) (AID 2283368). In a few lines:
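Binding displacement on U937 extracted protein, read 1 h post-dose by filtration and scintillation counting. Primary duplicate test at 25 uM, then singleton concentration series with 50 uM top; DMSO baseline.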

In experiment [16] the target is Norway rat Vesicular Monoamine Transporter (VMAT2), neurotransmitter transporter, Slc18a2 (gene 25549) (UniProt Q01827). Briefly: NVS_TR_rVMAT2: NovaScreen (NVS) Transporter Assay for Norway rat Vesicular Monoamine Transporter (VMAT2), neurotransmitter transporter (AID 2283376).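 Note: actives lower the bound radioligand signal below the DMSO level.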 In a few lines: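 Binding endpoint from rat forebrain tissue, cell-free; 1 h incubation; filtered radioligand counted; 25 uM duplicate primary then dose series; DMSO negative control.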

Estrogen receptor beta (Homo sapiens), sequence (Q92731 whole entry, looked up, the tested form may be a part): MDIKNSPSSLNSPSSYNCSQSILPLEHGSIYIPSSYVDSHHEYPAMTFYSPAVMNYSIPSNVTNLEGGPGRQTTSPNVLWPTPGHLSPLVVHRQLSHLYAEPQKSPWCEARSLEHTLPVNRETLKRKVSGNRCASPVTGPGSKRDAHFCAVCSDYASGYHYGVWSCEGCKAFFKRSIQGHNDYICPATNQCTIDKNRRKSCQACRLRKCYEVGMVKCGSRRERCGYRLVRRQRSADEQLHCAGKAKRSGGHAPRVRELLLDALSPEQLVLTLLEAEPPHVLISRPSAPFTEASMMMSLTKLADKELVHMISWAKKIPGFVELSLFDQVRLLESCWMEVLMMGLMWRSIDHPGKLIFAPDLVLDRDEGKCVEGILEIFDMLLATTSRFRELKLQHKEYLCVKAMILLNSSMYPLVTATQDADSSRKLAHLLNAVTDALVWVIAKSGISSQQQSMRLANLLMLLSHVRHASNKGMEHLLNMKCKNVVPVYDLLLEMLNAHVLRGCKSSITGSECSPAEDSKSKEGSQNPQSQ
Nuclear receptor subfamily 1 group I member 2 (Homo sapiens), sequence (O75469 whole entry, looked up): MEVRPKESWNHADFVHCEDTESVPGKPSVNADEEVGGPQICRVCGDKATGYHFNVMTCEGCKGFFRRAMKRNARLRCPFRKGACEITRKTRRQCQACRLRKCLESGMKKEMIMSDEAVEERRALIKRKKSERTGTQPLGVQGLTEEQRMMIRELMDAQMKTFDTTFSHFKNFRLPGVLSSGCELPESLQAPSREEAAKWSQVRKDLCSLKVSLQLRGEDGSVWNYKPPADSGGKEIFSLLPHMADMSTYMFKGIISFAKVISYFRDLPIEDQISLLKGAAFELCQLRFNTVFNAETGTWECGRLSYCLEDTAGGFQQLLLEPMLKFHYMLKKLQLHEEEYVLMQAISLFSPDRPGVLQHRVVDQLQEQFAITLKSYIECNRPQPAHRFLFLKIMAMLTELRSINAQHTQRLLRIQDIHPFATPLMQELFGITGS
Agonist Androgen Response Element (ARE), AR (gene 367), sequence (P10275 whole entry, looked up): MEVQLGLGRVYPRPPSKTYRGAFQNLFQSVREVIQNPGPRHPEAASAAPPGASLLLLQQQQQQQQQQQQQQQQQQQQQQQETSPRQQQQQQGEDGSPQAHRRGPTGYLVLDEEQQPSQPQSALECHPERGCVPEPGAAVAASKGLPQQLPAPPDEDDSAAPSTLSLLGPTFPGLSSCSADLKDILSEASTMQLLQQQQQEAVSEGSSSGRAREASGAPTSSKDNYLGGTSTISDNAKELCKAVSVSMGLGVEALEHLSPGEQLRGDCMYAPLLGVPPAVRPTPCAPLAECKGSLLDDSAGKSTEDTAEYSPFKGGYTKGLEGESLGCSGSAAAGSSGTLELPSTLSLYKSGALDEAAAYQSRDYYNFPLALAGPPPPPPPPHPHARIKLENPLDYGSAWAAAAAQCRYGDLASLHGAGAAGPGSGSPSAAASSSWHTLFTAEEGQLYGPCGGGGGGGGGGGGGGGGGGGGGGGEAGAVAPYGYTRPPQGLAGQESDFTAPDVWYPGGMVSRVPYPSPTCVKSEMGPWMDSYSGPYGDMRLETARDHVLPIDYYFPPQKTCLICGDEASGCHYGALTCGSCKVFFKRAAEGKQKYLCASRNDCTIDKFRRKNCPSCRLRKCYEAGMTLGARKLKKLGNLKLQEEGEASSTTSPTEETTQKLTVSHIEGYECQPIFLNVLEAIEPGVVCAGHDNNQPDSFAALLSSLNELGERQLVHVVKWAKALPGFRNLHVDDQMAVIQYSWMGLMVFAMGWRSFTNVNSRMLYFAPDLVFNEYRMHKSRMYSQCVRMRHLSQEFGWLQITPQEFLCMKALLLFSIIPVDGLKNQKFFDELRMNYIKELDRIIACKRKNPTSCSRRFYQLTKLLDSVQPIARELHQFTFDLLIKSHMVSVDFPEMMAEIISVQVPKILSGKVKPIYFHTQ
Peroxisome proliferator-activated receptor gamma (Homo sapiens), sequence (P37231 whole entry, looked up): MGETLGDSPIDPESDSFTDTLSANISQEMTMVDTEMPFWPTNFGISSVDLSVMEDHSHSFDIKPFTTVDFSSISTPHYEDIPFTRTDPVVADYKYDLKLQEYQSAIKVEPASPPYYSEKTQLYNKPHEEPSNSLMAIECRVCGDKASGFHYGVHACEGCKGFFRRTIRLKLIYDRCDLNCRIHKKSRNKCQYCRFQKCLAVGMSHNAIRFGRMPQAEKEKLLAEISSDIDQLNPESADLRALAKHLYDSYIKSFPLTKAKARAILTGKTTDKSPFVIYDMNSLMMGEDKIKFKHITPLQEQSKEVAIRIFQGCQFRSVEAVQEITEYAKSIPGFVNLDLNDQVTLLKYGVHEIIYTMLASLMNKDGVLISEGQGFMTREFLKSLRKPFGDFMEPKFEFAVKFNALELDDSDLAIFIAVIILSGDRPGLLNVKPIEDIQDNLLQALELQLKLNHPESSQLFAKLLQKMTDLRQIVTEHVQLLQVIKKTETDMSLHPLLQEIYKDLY
guinea pig Sigma Receptor, Non-selective Binding, SIGMAR1 (gene 100135589), sequence (Q60492 whole entry, looked up): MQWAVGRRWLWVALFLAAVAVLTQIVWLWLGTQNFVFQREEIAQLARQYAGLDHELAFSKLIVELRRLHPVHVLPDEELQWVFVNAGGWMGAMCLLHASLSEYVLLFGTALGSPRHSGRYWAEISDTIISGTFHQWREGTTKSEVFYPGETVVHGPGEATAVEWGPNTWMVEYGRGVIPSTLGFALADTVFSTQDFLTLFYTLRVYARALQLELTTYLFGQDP
rat Serotonin Transporter (SERT), Slc6a4 (gene 25553), sequence (P31652 whole entry, looked up): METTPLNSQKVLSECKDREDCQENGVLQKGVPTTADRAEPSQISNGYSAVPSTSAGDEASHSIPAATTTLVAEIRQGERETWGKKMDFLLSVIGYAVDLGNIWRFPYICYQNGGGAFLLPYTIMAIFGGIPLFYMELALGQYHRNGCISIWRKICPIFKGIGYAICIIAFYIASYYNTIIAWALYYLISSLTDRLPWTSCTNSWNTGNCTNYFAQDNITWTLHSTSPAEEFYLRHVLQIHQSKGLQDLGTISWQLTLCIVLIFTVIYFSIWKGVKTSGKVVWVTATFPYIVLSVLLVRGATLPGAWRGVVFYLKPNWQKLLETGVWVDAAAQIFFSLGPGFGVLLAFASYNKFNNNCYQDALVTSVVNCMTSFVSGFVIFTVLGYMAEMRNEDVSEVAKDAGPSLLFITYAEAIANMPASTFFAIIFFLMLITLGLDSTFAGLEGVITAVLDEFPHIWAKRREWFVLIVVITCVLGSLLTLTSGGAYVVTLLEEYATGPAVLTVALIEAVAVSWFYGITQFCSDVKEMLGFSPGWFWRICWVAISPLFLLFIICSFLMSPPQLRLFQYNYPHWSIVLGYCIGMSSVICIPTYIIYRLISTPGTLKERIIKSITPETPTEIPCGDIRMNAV
human Serotonin Transporter (SERT), SLC6A4 (gene 6532), sequence (P31645 whole entry, looked up): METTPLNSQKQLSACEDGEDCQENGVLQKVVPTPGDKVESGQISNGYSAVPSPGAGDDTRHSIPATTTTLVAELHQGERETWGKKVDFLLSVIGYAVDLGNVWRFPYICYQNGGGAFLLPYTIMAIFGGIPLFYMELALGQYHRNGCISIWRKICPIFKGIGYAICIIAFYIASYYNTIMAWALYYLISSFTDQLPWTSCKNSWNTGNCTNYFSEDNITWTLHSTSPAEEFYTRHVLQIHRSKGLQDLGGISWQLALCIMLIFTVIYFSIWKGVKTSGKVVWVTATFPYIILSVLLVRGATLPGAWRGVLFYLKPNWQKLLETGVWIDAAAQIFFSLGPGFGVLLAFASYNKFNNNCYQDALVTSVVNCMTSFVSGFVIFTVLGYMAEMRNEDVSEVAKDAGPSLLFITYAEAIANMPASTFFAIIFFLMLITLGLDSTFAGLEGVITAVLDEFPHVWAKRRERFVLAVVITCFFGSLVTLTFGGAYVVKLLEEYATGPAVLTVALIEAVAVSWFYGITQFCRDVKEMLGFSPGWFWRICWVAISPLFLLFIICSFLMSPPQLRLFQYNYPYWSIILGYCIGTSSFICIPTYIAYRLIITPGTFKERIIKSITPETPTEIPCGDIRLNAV
Estrogen receptor (Homo sapiens), sequence (P03372 whole entry, looked up): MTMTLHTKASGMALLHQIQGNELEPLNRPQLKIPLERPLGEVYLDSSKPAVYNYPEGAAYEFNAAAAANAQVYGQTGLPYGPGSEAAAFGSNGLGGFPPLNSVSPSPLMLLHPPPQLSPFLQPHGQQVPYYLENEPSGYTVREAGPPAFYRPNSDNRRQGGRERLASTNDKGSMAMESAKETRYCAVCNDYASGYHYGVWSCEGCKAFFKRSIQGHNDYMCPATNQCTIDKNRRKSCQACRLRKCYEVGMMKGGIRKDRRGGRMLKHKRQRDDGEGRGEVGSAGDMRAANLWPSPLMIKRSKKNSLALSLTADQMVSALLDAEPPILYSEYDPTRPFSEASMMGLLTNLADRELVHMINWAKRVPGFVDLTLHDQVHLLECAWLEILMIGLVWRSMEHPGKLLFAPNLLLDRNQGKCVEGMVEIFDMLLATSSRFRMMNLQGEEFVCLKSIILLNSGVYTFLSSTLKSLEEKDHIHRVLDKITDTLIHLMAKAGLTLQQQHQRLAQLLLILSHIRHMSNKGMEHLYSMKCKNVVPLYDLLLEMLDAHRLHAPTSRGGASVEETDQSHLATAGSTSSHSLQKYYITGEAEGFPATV
human Adenosine Transporter (Adot), SLC29A1 (gene 2030), sequence (Q99808 whole entry, looked up): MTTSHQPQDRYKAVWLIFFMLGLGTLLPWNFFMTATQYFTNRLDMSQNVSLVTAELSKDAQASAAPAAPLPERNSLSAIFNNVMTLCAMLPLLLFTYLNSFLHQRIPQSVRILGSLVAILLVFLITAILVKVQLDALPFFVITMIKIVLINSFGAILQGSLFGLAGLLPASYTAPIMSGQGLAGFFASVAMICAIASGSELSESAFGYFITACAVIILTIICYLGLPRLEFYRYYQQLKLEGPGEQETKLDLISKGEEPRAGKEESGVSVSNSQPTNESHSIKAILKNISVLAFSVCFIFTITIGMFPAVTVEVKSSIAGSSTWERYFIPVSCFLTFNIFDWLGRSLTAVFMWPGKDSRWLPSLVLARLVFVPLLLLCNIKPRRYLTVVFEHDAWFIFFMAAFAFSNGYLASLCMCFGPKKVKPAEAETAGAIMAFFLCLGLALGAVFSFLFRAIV

Take `COC(=O)C=C(C)OP(=O)(OC)OC`: the call in experiment [1], in experiment [2] and in experiment [3] was inactive.

Consider `C=CCC1=C(C)[C@@H](OC(=O)[C@@H]2[C@@H](C=C(C)C)C2(C)C)CC1=O`, for which the molecule was called inactive in experiment [4], in [2] and in experiment [3]. For the same molecule, in [5], the AC50 (usually the midpoint of the concentration-response curve, whichever way the signal moves) was 37.4 µM (active).

Consider `CC(C)(C)c1ccc(CSc2cnn(C(C)(C)C)c(=O)c2Cl)cc1`, for which the molecule was called inactive in [6], in experiment [1], in experiment [2] and in [3].

As for `N#Cc1cc(Br)c(O)c(Br)c1`, the molecule was called inactive in experiment [7], in [2] and in experiment [3].

On to `CCON=C(CC)C1=C(O)CC(c2c(C)cc(C)cc2C)CC1=O` (configuration not stated), for which the call in experiment [5], in experiment [8], in experiment [2] and in experiment [3] was inactive.

Take `CCOc1cc(Oc2ccc(C(F)(F)F)cc2Cl)ccc1[N+](=O)[O-]`: the molecule was called inactive in experiment [6], in experiment [1], in experiment [2] and in experiment [3].

In the case of `CC(C)C1(C)N=C(c2nc3ccccc3cc2C(=O)O)NC1=O` (configuration not stated), the call in [6], in [1], in [2] and in experiment [3] was inactive.

`Cc1cc(Cl)ccc1OCC(=O)O`: the molecule was classed as inactive in experiment [9], in [10], in experiment [11], in experiment [8], in [2] and in experiment [3]. The concentration at half-maximal activity (AC50) in experiment [8] was 24 µM (active).

`CNC(=O)ON=CC(C)(C)SC`: the call in [12], in experiment [2] and in experiment [3] was inactive.

`Fc1ccc(Oc2ccnc3cc(Cl)cc(Cl)c23)cc1`: the call in experiment [6], in experiment [1], in experiment [2] and in experiment [3] was inactive.

Regarding `Cc1c(F)c(F)c(COC(=O)C2C(/C=C(\Cl)C(F)(F)F)C2(C)C)c(F)c1F` (configuration not stated), the molecule was classed as inactive in experiment [6], in experiment [1], in experiment [2] and in experiment [3].

With `CON(C)C(=O)Nc1ccc(Cl)c(Cl)c1`, the call in experiment [12], in experiment [4], in experiment [9], in [13], in experiment [14] and in experiment [2] was inactive. The result in experiment [3] was inactive. The AC50 was 12 µM (active) in experiment [5] and 25 µM (active) in experiment [13].

As for `COc1nc(C)nc(NC(=O)NS(=O)(=O)c2ccccc2CCC(F)(F)F)n1`, the AC50 in experiment [15] is 0.0855 µM (active). Also, the result in [15], in experiment [9], in experiment [10] and in experiment [11] was inactive.

Regarding `O=C(O)COc1nc(Cl)c(Cl)cc1Cl`, the molecule was classed as inactive in experiment [9], in experiment [2] and in experiment [3].

Consider `O=C(Nc1ccccc1)Nc1ccnc(Cl)c1`, for which the molecule was classed as inactive in experiment [10], in [11], in experiment [8], in [2] and in [3]. In addition, in experiment [16], the concentration at half-maximal activity (AC50) is 6.12 µM (active).

Take `COP(=S)(OC)Oc1nc(Cl)c(Cl)cc1Cl`: the molecule was called inactive in experiment [6], in experiment [1], in [2] and in experiment [3].

`COC(=O)N(OC)c1ccccc1COc1ccn(-c2ccc(Cl)cc2)n1`: the result in experiment [6], in [1], in experiment [2] and in experiment [3] was inactive.

With `COC(=O)C(C)Oc1ccc(Oc2ccc(Cl)cc2Cl)cc1` (configuration not stated), the molecule was called inactive in [6] and in [1].
